According to PubChem BioAssay (NCI):
This is part of a sample that, as a whole, favours compounds with a hit. Of some 83,000 tested, about 20% had one in any assay.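 Compound tested at a single concentration for 48 hours in 96-well plates; a percent growth value below 10 was scored as active.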 Calls of active or inactive are those of the source.

Assays:
Test in all cases: NCI-60 one-dose screen, 48 h (100 = growth as untreated, 0 = no growth, -100 = all killed)
SR leukemia = settings: 10 µM unless noted
RPMI-8226 leukemia = settings: 10 µM unless noted
OVCAR-8 ovarian = settings: 10 µM unless noted
OVCAR-5 ovarian = settings: 10 µM unless noted
OVCAR-4 ovarian = settings: 10 µM unless noted
SK-OV-3 ovarian = settings: 10 µM unless noted
IGROV1 ovarian = settings: 10 µM unless noted
OVCAR-3 ovarian = settings: 10 µM unless noted
NCI/ADR-RES ovarian = settings: 10 µM unless noted
T-47D breast = settings: 10 µM unless noted
BT-549 breast = settings: 10 µM unless noted
MDA-MB-435 melanoma = settings: 10 µM unless noted
SW-620 colon = settings: 10 µM unless noted
MCF7 breast = settings: 10 µM unless noted
HCT-116 colon = settings: 10 µM unless noted
HCC-2998 colon = settings: 10 µM
KM12 colon = settings: 10 µM unless noted

Measured: growth

O=C1C=CC2(NN=C(c3ccccc3)N2c2ccc(Cl)cc2)c2cccc(O)c21 (stereo not drawn)
inactive: SR leukemia 36.8% | RPMI-8226 leukemia 64% | OVCAR-8 ovarian 43.4% | OVCAR-5 ovarian 47.6% | OVCAR-4 ovarian 43.3% | SK-OV-3 ovarian 102% | IGROV1 ovarian 66.7% | OVCAR-3 ovarian 13.5% | NCI/ADR-RES ovarian 45.1% | T-47D breast 87.2% | BT-549 breast 33.5% | SW-620 colon 52.5% | MCF7 breast 45.4% | HCT-116 colon 26.1% | HCC-2998 colon 64.4% | KM12 colon 58.6%
active: MDA-MB-435 melanoma -91.5%

CCN1CCN(Cc2ccc(-c3cc4c(N[C@H](C)c5ccccc5)ncnc4[nH]3)cc2)CC1
inactive: SR leukemia 21.2% | RPMI-8226 leukemia 55.9% | OVCAR-8 ovarian 35.6% | OVCAR-4 ovarian 76.2% | OVCAR-3 ovarian 56.8% | NCI/ADR-RES ovarian 46.7% | T-47D breast 29% | BT-549 breast 79.2% | MDA-MB-435 melanoma 37% | SW-620 colon 13.1% | MCF7 breast 48.6% | HCT-116 colon 19.7% | HCC-2998 colon 14.3% | KM12 colon 31.2%
active: OVCAR-5 ovarian 8.61% | SK-OV-3 ovarian -7.56% | IGROV1 ovarian -1.26%

O=C(Nc1ccc(Nc2ncnc3sc4c(c23)CCOC4)cc1)Nc1ccc(Cl)c(C(F)(F)F)c1
inactive: SR leukemia 83% | RPMI-8226 leukemia 80.8% | OVCAR-8 ovarian 109% | OVCAR-5 ovarian 89.2% | OVCAR-4 ovarian 131% | SK-OV-3 ovarian 95.3% | IGROV1 ovarian 79.5% | OVCAR-3 ovarian 87.2% | NCI/ADR-RES ovarian 94.7% | T-47D breast 81.8% | BT-549 breast 89.1% | MDA-MB-435 melanoma 99.1% | SW-620 colon 121% | MCF7 breast 90.5% | HCT-116 colon 77.5% | HCC-2998 colon 106% | KM12 colon 86.4%

C=CCN1C(=O)c2cccc3c(-c4ccc5c(c4)ncn5C4CCCCC4)ccc(c23)C1=O
inactive: SR leukemia 39.8% | RPMI-8226 leukemia 29.5% | OVCAR-8 ovarian 49.5% | OVCAR-5 ovarian 75.3% | OVCAR-4 ovarian 32.3% | SK-OV-3 ovarian 73.4% | IGROV1 ovarian 67.1% | OVCAR-3 ovarian 62.4% | NCI/ADR-RES ovarian 39.6% | T-47D breast 11.2% | BT-549 breast 17% | MDA-MB-435 melanoma 39.4% | SW-620 colon 86.3% | MCF7 breast 37.6% | HCT-116 colon 32% | HCC-2998 colon 75.2% | KM12 colon 49.4%

CN1C/C=C\CCOc2cccc(c2)-c2ccnc(n2)Nc2cccc(c2)C1
active: SR leukemia -29.1% | RPMI-8226 leukemia -42.5% | OVCAR-8 ovarian -22.4% | OVCAR-5 ovarian 6.02% | OVCAR-4 ovarian -28.5% | SK-OV-3 ovarian -17.2% | IGROV1 ovarian -44.9% | OVCAR-3 ovarian 3.03% | NCI/ADR-RES ovarian -29% | T-47D breast -42.4% | BT-549 breast -69.4% | MDA-MB-435 melanoma -85.2% | SW-620 colon -5.5% | MCF7 breast -33% | HCT-116 colon -50% | HCC-2998 colon -40% | KM12 colon -53.3%

CCN1CCN(CCCN(C[C@H]2Cc3ccccc3CN2)[C@H]2CCCc3cccnc32)CC1
inactive: SR leukemia 53.6% | RPMI-8226 leukemia 81.8% | OVCAR-8 ovarian 85.3% | OVCAR-5 ovarian 92.7% | OVCAR-4 ovarian 89.5% | SK-OV-3 ovarian 89.4% | IGROV1 ovarian 94.5% | OVCAR-3 ovarian 84.2% | NCI/ADR-RES ovarian 92.1% | T-47D breast 103% | BT-549 breast 79.7% | MDA-MB-435 melanoma 105% | SW-620 colon 89.6% | MCF7 breast 100% | HCT-116 colon 76.4% | HCC-2998 colon 102% | KM12 colon 87.1%

Cc1cc(Oc2ccccc2)ccc1Nc1ncnc2ccc(-c3cnc(Cl)c(NS(C)(=O)=O)c3)cc12
inactive: SR leukemia 14.2% | OVCAR-8 ovarian 40.4% | OVCAR-5 ovarian 10.8% | OVCAR-4 ovarian 40.1% | OVCAR-3 ovarian 11.7% | NCI/ADR-RES ovarian 54.6% | MDA-MB-435 melanoma 17.9% | SW-620 colon 38.8% | HCT-116 colon 22.9% | HCC-2998 colon 25.7% | KM12 colon 34.5%
active: RPMI-8226 leukemia 7.65% | SK-OV-3 ovarian -26.3% | IGROV1 ovarian -23.5% | T-47D breast -22.4% | BT-549 breast -0.502% | MCF7 breast 9.35%

NC1(C(=O)N[C@@H](CCO)c2ccc(Cl)cc2)CCN(c2ncnc3[nH]ccc23)CC1
inactive: SR leukemia 23.7% | RPMI-8226 leukemia 80% | OVCAR-8 ovarian 76.4% | OVCAR-5 ovarian 51.6% | OVCAR-4 ovarian 64.9% | OVCAR-3 ovarian 61.3% | NCI/ADR-RES ovarian 90.7% | T-47D breast 11.7% | MDA-MB-435 melanoma 26.3% | SW-620 colon 62.7% | MCF7 breast 27.4% | HCT-116 colon 45.7% | HCC-2998 colon 46.8%
active: SK-OV-3 ovarian -6.71% | IGROV1 ovarian 3.26% | BT-549 breast -9.59%

COc1cc2ncnc(Nc3ccc(F)c(Cl)c3)c2cc1NC(=O)/C=C/CN1CCCCC1
active: SR leukemia -14.5% | RPMI-8226 leukemia -31.2% | OVCAR-8 ovarian -38.2% | OVCAR-5 ovarian -22% | OVCAR-4 ovarian -57.5% | SK-OV-3 ovarian -93.5% | IGROV1 ovarian -47.7% | OVCAR-3 ovarian -83.2% | NCI/ADR-RES ovarian -55% | T-47D breast -63% | BT-549 breast -32.4% | MDA-MB-435 melanoma -95.3% | SW-620 colon -78.4% | MCF7 breast -53.7% | HCT-116 colon -78.5% | HCC-2998 colon -88% | KM12 colon -83.8%

O=C(O)C1(Cc2cccc(Nc3nccs3)n2)CCC(Oc2cccc(Cl)c2F)CC1 (stereo not drawn)
inactive: SR leukemia 47.5% | RPMI-8226 leukemia 59.8% | OVCAR-8 ovarian 56.6% | OVCAR-5 ovarian 80.1% | OVCAR-4 ovarian 106% | SK-OV-3 ovarian 62.7% | IGROV1 ovarian 76.7% | OVCAR-3 ovarian 71.2% | NCI/ADR-RES ovarian 46.4% | T-47D breast 50.9% | BT-549 breast 84.4% | MDA-MB-435 melanoma 49.6% | SW-620 colon 74.9% | MCF7 breast 46.7% | HCT-116 colon 45% | HCC-2998 colon 95.3% | KM12 colon 19.3%

COCc1c(-c2ccc(NC(=O)Nc3cc(C(F)(F)F)ccc3F)c(F)c2)c2c(N)ncnn2c1CN1CCOCC1
active: SR leukemia -9.37% | RPMI-8226 leukemia -33.1% | OVCAR-8 ovarian -28.6% | OVCAR-5 ovarian -18.3% | OVCAR-4 ovarian -6.98% | SK-OV-3 ovarian -34.8% | IGROV1 ovarian -21.6% | OVCAR-3 ovarian 6.05% | NCI/ADR-RES ovarian -21.4% | T-47D breast -27% | BT-549 breast -39.5% | MDA-MB-435 melanoma -68.8% | SW-620 colon -0.244% | MCF7 breast -22.9% | HCT-116 colon -1.82% | HCC-2998 colon -52.1% | KM12 colon -37.2%

Cc1c(Cn2c(C)nc3c(C(=O)O)cc(N4CCOCC4)cc32)cccc1C(F)(F)F
inactive: SR leukemia 75.7% | RPMI-8226 leukemia 104% | OVCAR-8 ovarian 92.1% | OVCAR-5 ovarian 101% | OVCAR-4 ovarian 96.2% | SK-OV-3 ovarian 96% | IGROV1 ovarian 114% | OVCAR-3 ovarian 87.2% | NCI/ADR-RES ovarian 62.1% | T-47D breast 69.2% | BT-549 breast 70.9% | MDA-MB-435 melanoma 106% | SW-620 colon 102% | MCF7 breast 92.6% | HCT-116 colon 92.1% | HCC-2998 colon 103% | KM12 colon 103%

CN1CCN(c2nc(C3=C(c4c[nH]c5ccccc45)C(=O)NC3=O)c3ccccc3n2)CC1
inactive: SR leukemia 68.7% | RPMI-8226 leukemia 97.8% | OVCAR-8 ovarian 66.9% | OVCAR-5 ovarian 25.1% | OVCAR-4 ovarian 71.9% | SK-OV-3 ovarian 87.1% | IGROV1 ovarian 75.4% | OVCAR-3 ovarian 110% | NCI/ADR-RES ovarian 85.1% | T-47D breast 102% | BT-549 breast 91% | MDA-MB-435 melanoma 41.8% | SW-620 colon 48.4% | MCF7 breast 95.1% | HCT-116 colon 32.4% | HCC-2998 colon 19.2% | KM12 colon 36.1%

Cn1c(Nc2ccc(C(F)(F)F)cc2)nc2cc(Oc3ccnc(-c4ncc(C(F)(F)F)[nH]4)c3)ccc21
inactive: SR leukemia 32.1% | RPMI-8226 leukemia 86.7% | OVCAR-8 ovarian 58.1% | OVCAR-5 ovarian 63.2% | OVCAR-4 ovarian 64.7% | IGROV1 ovarian 33.1% | OVCAR-3 ovarian 58.8% | NCI/ADR-RES ovarian 66.3% | T-47D breast 48.5% | BT-549 breast 37.5% | MDA-MB-435 melanoma 28.8% | SW-620 colon 65.5% | MCF7 breast 82.3% | HCT-116 colon 32.9% | HCC-2998 colon 73% | KM12 colon 58.3%
active: SK-OV-3 ovarian 6.69%

C[C@@H](Oc1cc(-n2cnc3ccc(CN4CCN(C)CC4)cc32)sc1C(N)=O)c1ccccc1C(F)(F)F
active: SR leukemia -19.6% | OVCAR-8 ovarian 5.18% | SK-OV-3 ovarian -2.74% | MDA-MB-435 melanoma 9.74%
inactive: RPMI-8226 leukemia 34.2% | OVCAR-5 ovarian 19.9% | OVCAR-4 ovarian 33.8% | IGROV1 ovarian 16.8% | OVCAR-3 ovarian 38% | NCI/ADR-RES ovarian 18.5% | T-47D breast 40.8% | BT-549 breast 24.9% | SW-620 colon 13.6% | MCF7 breast 17.7% | HCT-116 colon 17.6% | HCC-2998 colon 14.1% | KM12 colon 10.3%

CCN(CC)CCNC(=O)c1c(C)[nH]c(/C=C2\C(=O)Nc3ccc(F)cc32)c1C
inactive: OVCAR-5 ovarian 35% | OVCAR-4 ovarian 23.9% | SK-OV-3 ovarian 26.9% | IGROV1 ovarian 24.6% | OVCAR-3 ovarian 67.9% | NCI/ADR-RES ovarian 18.4% | T-47D breast 80.4% | BT-549 breast 20.2%
active: SR leukemia -9.44% | RPMI-8226 leukemia -10.3% | OVCAR-8 ovarian 1.47% | MDA-MB-435 melanoma 3.92% | SW-620 colon -2.88% | MCF7 breast 7.17% | HCT-116 colon -59.4% | HCC-2998 colon 1.98% | KM12 colon 4.04%

Cc1cc(Nc2cc(N3CCN(C)CC3)nc(Sc3ccc(NC(=O)C4CC4)cc3)n2)n[nH]1
inactive: SR leukemia 16.7% | RPMI-8226 leukemia 44.8% | OVCAR-8 ovarian 38.6% | OVCAR-5 ovarian 29% | OVCAR-4 ovarian 77% | SK-OV-3 ovarian 27.6% | IGROV1 ovarian 30.7% | OVCAR-3 ovarian 61.5% | NCI/ADR-RES ovarian 73.8% | T-47D breast 33.1% | BT-549 breast 23.5% | MDA-MB-435 melanoma 27.6% | SW-620 colon 19.3% | MCF7 breast 28.5% | HCT-116 colon 18.3% | HCC-2998 colon 33.9%
active: KM12 colon 6.38%
